Rab9 promoter act: activators of Rab9 promoter | Huh7 Rab9 promoter-luciferase reporter, luminescence, 24 h | Potency, µM (highest dose often 9.22 µM), actives largely listed as activators | 2.8% of 320,000 active | AID 485297; note: nearly all actives have a fitted effect of over 60% in size
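Measured in stably transfected Huh7 cells bearing a Rab9 promoter–luciferase construct: 24 h compound treatment at 37 °C, followed by luminescence detection.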
Luc counter: Kinase-Glo luciferase inhibition (counter-screen); 0.28% of 200,000 active; Potency, µM (top dose mostly 38.3 µM), most hits filed as inhibitors; Kinase-Glo luciferase, ATP luminescence, 8 min; Q27757; AID 1379; note: nearly all actives have a fitted effect of over 60% in size
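Light output from Kinase-Glo luciferase with luciferin and 10 uM ATP in 50 mM imidazole pH 7.2, KCl, MgCl2, Tween 20, BSA; compound pin-delivered, 8-min ambient incubation, then luminescence read.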
FLuc counter: counter-screen for miR-21 project: firefly luciferase inhibitors or activators; purified FLuc, Km substrates, luminescence inhibition; P08659; 6.9% of 360,000 active; Potency, µM (titrated, usually from 57.5 µM), most hits filed as inhibitors; AID 588342; note: nearly all actives have a fitted effect of over 55% in size
Target sequence (P08659 whole entry, looked up): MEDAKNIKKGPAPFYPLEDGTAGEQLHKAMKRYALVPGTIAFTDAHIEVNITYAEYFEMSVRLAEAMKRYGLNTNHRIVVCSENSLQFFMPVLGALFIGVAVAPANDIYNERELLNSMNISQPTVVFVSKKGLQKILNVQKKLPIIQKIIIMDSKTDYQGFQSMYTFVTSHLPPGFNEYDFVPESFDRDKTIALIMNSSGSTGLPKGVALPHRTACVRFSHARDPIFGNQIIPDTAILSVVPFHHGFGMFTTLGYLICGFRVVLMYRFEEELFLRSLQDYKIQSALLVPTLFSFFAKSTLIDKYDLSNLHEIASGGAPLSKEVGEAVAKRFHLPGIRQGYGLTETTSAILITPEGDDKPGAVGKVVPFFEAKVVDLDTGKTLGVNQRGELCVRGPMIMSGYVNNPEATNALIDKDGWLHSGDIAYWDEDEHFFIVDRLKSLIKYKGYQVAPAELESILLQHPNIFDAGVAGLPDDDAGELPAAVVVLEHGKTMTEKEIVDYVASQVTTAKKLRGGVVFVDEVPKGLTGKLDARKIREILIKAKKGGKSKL
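Biochemical qHTS of compounds, final roughly 60 µM downward over six points, against 10 nM purified firefly luciferase using Km concentrations of substrates (10 uM D-luciferin, 10 uM ATP) in Tris acetate pH 7.5 buffer; luminescence output.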
ELG1 genotoxic: inducers of genotoxicity in HEK293T ELG1-luciferase cells; HEK293T ELG1-luciferase reporter, luminescence, 16 h; 1.3% of 330,000 active; Potency, µM (top dose mostly 46 µM), most hits filed as activators; note: nearly all actives have a fitted effect of over 60% in size
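Luminescence read-out: rising ELG1-luciferase signal, reflecting elevated ELG1 protein under genetic stress, flags genotoxic compounds. Cells were treated for 16 hr at 37 °C before ONE-Glo detection.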
SMN2 splice up: enhancers of SMN2 splice variant expression. 2.8% of 210,000 active. Potency, µM (doses to about 46.1 µM), usual class: activators. HEK293 SMN2-luciferase splicing reporter, luminescence, 30-36 h; note: nearly all actives have a fitted effect of over 55% in size
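HEK293 cells carry an SMN2 minigene-luciferase reporter in which exon 7 inclusion puts luciferase in frame. Cells were seeded at 2000 cells/well, attached for 10-12 hours, then exposed to compounds for 30-36 hours at 37C before ONE-Glo luminescence.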
NPC1 prom act: NPC1 promoter activation. Huh7 NPC1 promoter luciferase reporter, 24 h. 2.4% of 320,000 active. Potency, µM (top dose mostly 9.22 µM), actives largely listed as activators; note: nearly all actives have a fitted effect of over 60% in size
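Stable NPC1-promoter luciferase Huh7 line; cpd (DMSO) 24 h, 37 °C, 5% CO2; Amplite luciferase reagent 10 min RT; luminescence readout. qHTS format.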
Large screens that a line does not name were inactive. In the library only some 7.3% were active in any assay of this set; here they are far more common. Calls come from the whole dose curve; as a rule, active = well fitted curve in the direction sought with a large enough effect; inconclusive = small, poorly fitted or top-dose-only effect, or another doubt; inactive = no such curve, though single readings can be large; an effect the other way counts as inactive or inconclusive.

CCOc1ccc(CCNC(=O)CCCc2nnc3n(CC(C)C)c(=O)c4sccc4n23)cc1	none (no result: Rab9 promoter act, Luc counter, ELG1 genotoxic, SMN2 splice up, NPC1 prom act)
Cc1cnc(C(=O)Nc2nnc(C(C)C)s2)cn1	Rab9 promoter act 2.8µM, FLuc counter inconclusive, ELG1 genotoxic 9.2µM, SMN2 splice up 13µM, NPC1 prom act 2.5µM
COc1ccc2c(c1)c1c(c(=O)n(Cc3ccccc3)c(=O)n1CC(=O)NCc1ccccc1Cl)n2C	none (no result: Rab9 promoter act, Luc counter, ELG1 genotoxic, NPC1 prom act)
CCn1c(CN2CCCCC2)nc2cc(NC(=O)c3ccc([N+](=O)[O-])cc3)ccc21	none (no result: Rab9 promoter act, Luc counter, ELG1 genotoxic, SMN2 splice up, NPC1 prom act)
O=C(CCC(=O)Nc1ccc(F)cc1)N/N=C/c1ccc(F)cc1	none (no result: Luc counter, SMN2 splice up)
CCC(CC)C(=O)OCc1cc(=O)n2nc(C3CC3)sc2n1	none (no result: Rab9 promoter act, Luc counter, ELG1 genotoxic, SMN2 splice up, NPC1 prom act)
O=C(O)c1cc(-c2ccccc2)nc2ccccc12	FLuc counter 24µM
CN1CCN(NC(=O)c2cc(-c3ccc(Br)s3)nc3ccccc23)CC1	FLuc counter inconclusive (no result: Luc counter, SMN2 splice up)
Cc1cccc(NC(=S)NNC(=O)c2csc3c2CCCC3)c1	Rab9 promoter act inconclusive, FLuc counter 12µM, SMN2 splice up inconclusive, NPC1 prom act inconclusive
CCSc1nnc(NC(=O)CSc2nc3c(cc2C#N)CCCC3)s1	Rab9 promoter act 3.2µM, FLuc counter 12µM, SMN2 splice up 7.9µM, NPC1 prom act 1.8µM
Cc1ccc(-c2nn(-c3ccccc3)cc2C(=O)N2CCN(c3ccccn3)CC2)cc1	FLuc counter 15µM
O=C(C1CCCN(S(=O)(=O)c2cccc3nsnc23)C1)N1CCN(c2ccccc2)CC1 (configuration not stated)	none (no result: Rab9 promoter act, Luc counter, ELG1 genotoxic, NPC1 prom act)
CCC1CN(C(=O)N2CCC(C(=O)NCCCc3ccccc3)CC2)c2ccccc2O1 (configuration not stated)	none (no result: Rab9 promoter act, Luc counter, ELG1 genotoxic, SMN2 splice up, NPC1 prom act)
Cc1ccc(OCc2cc(C(=O)Nc3ccccc3)oc2C)cc1	FLuc counter 19µM, ELG1 genotoxic inconclusive
C=CC(=O)OCCCCCCOC(=O)C=C	none (no result: Rab9 promoter act, Luc counter, FLuc counter, ELG1 genotoxic, NPC1 prom act)
Cc1ccccc1NC(=O)c1sc2nc3n(c(=O)c2c1C)CCC3	none (no result: Rab9 promoter act, Luc counter, ELG1 genotoxic, SMN2 splice up, NPC1 prom act)
CCOc1ccc(C(=O)NC(=S)Nc2cccnc2)cc1	Rab9 promoter act 2.8µM, FLuc counter inconclusive, SMN2 splice up inconclusive, NPC1 prom act inconclusive
Cc1cc2nn(-c3ccccc3)nc2cc1NC(=O)c1cccs1	Rab9 promoter act 2µM, FLuc counter 6.01µM, ELG1 genotoxic inconclusive, SMN2 splice up inconclusive, NPC1 prom act inconclusive
Cc1cc(-c2ccccc2)nc(N/N=C/c2ccc(O)cc2)n1	FLuc counter 1.5µM (no result: Luc counter, SMN2 splice up)
Clc1cccc(OCc2nnc(-c3ccccc3Br)o2)c1	FLuc counter inconclusive (no result: Luc counter, SMN2 splice up)
O=C(Nc1ncccn1)c1cc(-c2cccc(Br)c2)nc2ccccc12	FLuc counter 27µM
CN(C)c1ccc(C#Cc2ccc3cc(CCCO)oc(=O)c3c2)cc1	FLuc counter 1.69µM, ELG1 genotoxic inconclusive, NPC1 prom act 2.82µM (no result: Luc counter, SMN2 splice up)
Cc1cc(=O)[nH]c2cc3oc4ccccc4c3cc12	none (no result: Rab9 promoter act, FLuc counter, ELG1 genotoxic, NPC1 prom act)
O=C(COC(=O)c1cc(=O)[nH]c2ccccc12)c1cccs1	FLuc counter 12µM (no result: SMN2 splice up)
Cc1ccccc1OCC1Cc2c(nc(N)c(C#N)c2N)O1 (configuration not stated)	Rab9 promoter act inconclusive, FLuc counter 13.5µM, ELG1 genotoxic inconclusive, NPC1 prom act inconclusive (no result: Luc counter, SMN2 splice up)
O=c1c2ccccc2n(Cc2cccc(F)c2)c(=O)n1Cc1ccccc1Cl	none (no result: Rab9 promoter act, Luc counter, ELG1 genotoxic, NPC1 prom act)
O=C(O/N=C(\c1ccccc1)c1ccncc1)c1ccccc1F	none
NC(=O)SCC(=O)Nc1ccc2ncccc2c1	none (no result: Rab9 promoter act, FLuc counter, ELG1 genotoxic, NPC1 prom act)
C=CCn1c(SCC(=O)O)nnc1-c1cccc(Cl)c1	none
CCNc1nnc(-c2ccc(C)cc2)o1	Rab9 promoter act 3.98µM, FLuc counter 15.1µM, ELG1 genotoxic inconclusive, NPC1 prom act 3.55µM
CCOc1ccc(NC(=O)NCc2cccnc2)cc1	none (no result: SMN2 splice up)
CCOC(=O)c1cnc2c([N+](=O)[O-])cnn2c1C	none
COc1ccccc1CNC(=O)c1cc2cc3ccc(Cl)cc3nc2o1	none (no result: Rab9 promoter act, Luc counter, ELG1 genotoxic, NPC1 prom act)
Cc1cc(Cl)ccc1OCC(=O)Nc1nc(-c2cccs2)cs1	FLuc counter 23.9µM
COc1ccc(-n2ncc3c(NCC4CCCO4)ncnc32)cc1 (configuration not stated)	Rab9 promoter act 0.891µM, FLuc counter 10.7µM, SMN2 splice up 11.2µM, NPC1 prom act 0.562µM
CCSc1ccc(C(=O)Nc2ccc(-c3nc4ccc(C)cc4s3)cc2)cc1	none (no result: Rab9 promoter act, Luc counter, ELG1 genotoxic, SMN2 splice up, NPC1 prom act)
COc1cccc(/C=C2\Oc3cc(OCC(=O)N4CCCCC4)ccc3C2=O)c1OC	FLuc counter 9.53µM (no result: Luc counter, SMN2 splice up)
